Measurements from PubChem BioAssay (NCI).
Compounds without any hit were thinned out: in the full panel of roughly 79,000, 15% have a hit. Activity calls are given as the source filed them. No stated cut-off is given here; in the data, active means growth inhibition above about 70%; inactive means the rest.

Experiments:
[1] = NCI Yeast Anticancer Drug Screen. Data for the mec2-1 strain (AID 157); conditions: S. cerevisiae mec2-1 strain, active compounds read high
In short: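 Growth inhibition is read against vehicle-treated controls after compound exposure of the mec2-1 yeast strain, which is defective in DNA damage repair or cell cycle control.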

[2] = NCI Yeast Anticancer Drug Screen. Data for the rad14 strain (AID 159);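 further: 0% = growth of vehicle-treated control cultures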; conditions: S. cerevisiae rad14 strain growth inhibition, active compounds read high
In short: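 Yeast cells carrying a defined DNA-repair defect were exposed to compounds, and growth inhibition was calculated relative to vehicle-treated control cultures.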

[3] = NCI Yeast Anticancer Drug Screen. Data for the sgs1 mgt1 strain (AID 161);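 further: 0% = growth of cultures given vehicle only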; conditions: S. cerevisiae sgs1 mgt1 strain, active compounds read high
In short: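 Percent growth inhibition was derived by comparing compound-exposed mutant yeast with vehicle-exposed cultures. The strain carries alterations in DNA damage repair.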

[4] = NCI Yeast Anticancer Drug Screen. Data for the CLN2oe strain (AID 163);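 further: 0% = growth of vehicle-only control cultures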; conditions: S. cerevisiae CLN2oe strain, active compounds read high
In short: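 Compound-treated yeast; growth vs vehicle ctrl = % inhibition. Genetically altered strain (cell-cycle control).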

[5] = NCI Yeast Anticancer Drug Screen. Data for the cln2 rad14 strain (AID 165);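 further: 0% = growth equal to vehicle treated cultures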; conditions: S. cerevisiae cln2 rad14 strain, active compounds read high
In short: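 Growth inhibition, relative to vehicle-treated controls, is the read-out. The test organism is a yeast strain with defined genetic alterations, cln2 rad14.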

[6] = NCI Yeast Anticancer Drug Screen. Data for the bub3 strain (AID 167); conditions: S. cerevisiae bub3 mutant strain, active compounds read high
In short: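 Compounds were applied to a genetically altered yeast strain carrying a cell-cycle control defect. Growth inhibition was scored against vehicle-treated controls.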

[7] = NCI Yeast Anticancer Drug Screen. Data for the wt2 strain (AID 169);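 further: 0% = growth of vehicle-treated yeast cultures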; conditions: S. cerevisiae wt2 strain growth inhibition, active compounds read high
In short: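 Compound exposure of yeast; growth compared with vehicle controls; inhibition reported.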

[8] = NCI Yeast Anticancer Drug Screen. Data for the mlh1 strain (AID 171);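 further: 0% = growth of vehicle-treated control cultures of the same strain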; conditions: S. cerevisiae mlh1 strain growth inhibition, active compounds read high
In short: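 Compounds are applied to a genetically altered yeast strain, and its growth is compared with that of vehicle-treated cultures to give percent inhibition.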

[9] = NCI Yeast Anticancer Drug Screen. Data for the sgs1 strain (AID 173);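 further: 0% = growth of vehicle-only control cultures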; conditions: S. cerevisiae sgs1 mutant, active compounds read high
In short: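 Compounds applied to genetically altered yeast; growth compared with vehicle-treated cultures to give % inhibition.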

[10] = NCI Yeast Anticancer Drug Screen. Data for the mlh1 rad18 strain (AID 175); conditions: S. cerevisiae mlh1 rad18 strain growth inhibition, active compounds read high
In short: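 Cells of a genetically altered yeast strain, deficient in DNA damage repair, were treated with compound. Their growth was then compared with that of vehicle-treated cultures to give inhibition.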

[11] = NCI Yeast Anticancer Drug Screen. Data for the rad18 strain (AID 177); conditions: S. cerevisiae rad18 mutant growth inhibition, active compounds read high
In short: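 Compounds are applied to a repair-deficient yeast strain, and growth is compared with that of vehicle-treated cultures to give percent inhibition.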

[12] = NCI Yeast Anticancer Drug Screen. Data for the rad52 strain (AID 147);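 further: 0% = growth of vehicle-treated control cultures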; conditions: S. cerevisiae rad52 mutant growth inhibition, active compounds read high
In short: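 DNA repair-defective yeast; compound exposure; growth scored against vehicle controls.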

[13] = NCI Yeast Anticancer Drug Screen. Data for the wt1 strain (AID 149);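 further: 0% = growth of vehicle-treated wt1 cultures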; conditions: S. cerevisiae wt1 strain (SPY 50644) growth inhibition, active compounds read high
In short: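 Yeast wt1 strain exposed to compounds; growth inhibition measured relative to vehicle-treated controls.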

[14] = NCI Yeast Anticancer Drug Screen. Data for the rad50EPP+ strain (AID 151);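 further: 0% = growth of vehicle-treated control cultures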; conditions: S. cerevisiae rad50 mutant strain, active compounds read high
In short: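 rad50EPP+ yeast treated with test compounds. Readout: growth vs vehicle control.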

[15] = NCI Yeast Anticancer Drug Screen. Data for the mgt1 strain (AID 153); conditions: S. cerevisiae mgt1 mutant growth inhibition, active compounds read high
In short: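 Growth inhibition relative to vehicle controls was scored for the mgt1 yeast strain after compound exposure.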

[16] = NCI Yeast Anticancer Drug Screen. Data for the rad50 strain (AID 155);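 further: 0% = growth of vehicle-only cultures of the same strain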; conditions: S. cerevisiae rad50 strain growth inhibition, active compounds read high
In short: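 Yeast carrying a defined DNA repair defect were exposed to test compounds, and growth was compared with vehicle-treated controls to give percent inhibition.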

[17] = at 5.0 µM (retest, dose inferred, filed as 0.5)
[18] = at 50.0 µM (retest, dose inferred, filed as 5.0)

Measured: growth inhibition

c1ccc2c(OCC3CO3)cccc2c1 (centres undefined)
inactive: [1]; [17] 6% | [1]; at 11.0 µM 10% | [1]; at 33.0 µM 32% | [1]; at 50.0 µM 49.3% | [2]; at 1.2 µM -1% | [2]; at 3.7 µM -3% | [2]; at 11.0 µM 1% | [2]; at 33.0 µM 17% | [3]; [17] 50% | [4]; at 1.2 µM -4% | [4]; at 3.7 µM -3% | [4]; at 11.0 µM -2% | [4]; at 33.0 µM 2% | [4]; at 100.0 µM 4% | [5]; [17] 3% | [5]; at 50.0 µM 63.8% | [6]; at 1.2 µM -3% | [6]; at 3.7 µM -5% | [6]; [17] -12% | [6]; at 11.0 µM -11% | [6]; at 33.0 µM -12% | [6]; [18] -8% | [6]; at 50.0 µM 13.2% | [6]; at 100.0 µM 21% | [7]; at 1.2 µM -2% | [7]; at 3.7 µM 7% | [7]; at 11.0 µM 0% | [7]; at 33.0 µM 5% | [7]; at 100.0 µM 25% | [8]; at 1.2 µM 0% | [8]; at 3.7 µM 1% | [8]; at 11.0 µM 5% | [8]; at 33.0 µM 10% | [8]; at 100.0 µM 40% | [9]; at 1.2 µM 15% | [9]; at 3.7 µM 41% | [10]; [17] 14% | [11]; at 1.2 µM 18% | [11]; at 3.7 µM 55%
active: [1]; [18] 75% | [1]; at 100.0 µM 91% | [2]; at 100.0 µM 89% | [3]; [18] 83% | [3]; at 50.0 µM 84.5% | [5]; [18] 71% | [9]; at 11.0 µM 72% | [9]; at 33.0 µM 88% | [9]; at 100.0 µM 93% | [10]; [18] 86% | [10]; at 50.0 µM 82.1% | [11]; at 11.0 µM 86% | [11]; at 33.0 µM 95% | [11]; at 100.0 µM 98%

O=C1C=C(c2ccccc2)OC1(c1ccccc1)N1CCOCC1 (centres undefined)
active: [12]; at 100.0 µM 98% | [13]; at 100.0 µM 98% | [15]; at 100.0 µM 98% | [16]; at 100.0 µM 98% | [1]; at 100.0 µM 98% | [2]; at 100.0 µM 98% | [3]; [18] 90% | [4]; at 100.0 µM 97% | [6]; at 100.0 µM 98% | [7]; at 100.0 µM 98% | [8]; at 100.0 µM 98% | [9]; at 33.0 µM 76% | [9]; at 100.0 µM 98% | [10]; [18] 75% | [11]; at 100.0 µM 98%
inactive: [12]; at 1.2 µM -1% | [12]; at 3.7 µM -1% | [12]; at 11.0 µM 3% | [12]; at 33.0 µM 16% | [13]; at 1.2 µM -1% | [13]; at 3.7 µM 2% | [13]; at 11.0 µM -4% | [13]; at 33.0 µM -7% | [14]; at 1.2 µM 3% | [14]; at 3.7 µM 7% | [14]; at 11.0 µM 7% | [14]; at 33.0 µM 10% | [14]; at 100.0 µM 17% | [15]; at 1.2 µM -5% | [15]; at 3.7 µM -6% | [15]; at 11.0 µM -4% | [15]; at 33.0 µM 59% | [16]; at 1.2 µM 1% | [16]; at 3.7 µM 4% | [16]; [17] -20% | [16]; at 11.0 µM 1% | [16]; at 33.0 µM 19% | [16]; [18] 69% | [16]; at 50.0 µM -0.2% | [1]; at 1.2 µM -1% | [1]; at 3.7 µM 4% | [1]; [17] -12% | [1]; at 11.0 µM 3% | [1]; at 33.0 µM 8% | [1]; [18] 0% | [1]; at 50.0 µM -5.95% | [2]; at 1.2 µM -2% | [2]; at 3.7 µM -1% | [2]; at 11.0 µM -1% | [2]; at 33.0 µM 9% | [3]; [17] -2% | [3]; at 50.0 µM 55.7% | [4]; at 1.2 µM 1% | [4]; at 3.7 µM -4% | [4]; at 11.0 µM 6% | [4]; at 33.0 µM 0% | [5]; [17] 2% | [5]; [18] 14% | [5]; at 50.0 µM 19.9% | [6]; at 1.2 µM 0% | [6]; at 3.7 µM -1% | [6]; [17] -1% | [6]; at 11.0 µM 4% | [6]; at 33.0 µM 14% | [6]; [18] 44% | [6]; at 50.0 µM -27.7% | [7]; at 1.2 µM 0% | [7]; at 3.7 µM -1% | [7]; at 11.0 µM -3% | [7]; at 33.0 µM 52% | [8]; at 1.2 µM 3% | [8]; at 3.7 µM 1% | [8]; at 11.0 µM -7% | [8]; at 33.0 µM 55% | [9]; at 1.2 µM 0% | [9]; at 3.7 µM 0% | [9]; at 11.0 µM 4% | [10]; [17] -17% | [10]; at 50.0 µM -1.85% | [11]; at 1.2 µM 1% | [11]; at 3.7 µM -4% | [11]; at 11.0 µM -2% | [11]; at 33.0 µM 7%

S=C1SCN(C2CCCCC2)CN1C1CCCCC1
inactive: [12]; at 1.2 µM -21% | [12]; at 3.7 µM -25% | [12]; at 11.0 µM -14% | [12]; at 33.0 µM -1% | [12]; at 100.0 µM 55% | [13]; at 1.2 µM -21% | [13]; at 3.7 µM -29% | [13]; at 11.0 µM -29% | [13]; at 33.0 µM -21% | [13]; at 100.0 µM 40% | [14]; at 1.2 µM -51% | [14]; at 3.7 µM -36% | [14]; at 11.0 µM -3% | [14]; at 33.0 µM 44% | [15]; at 1.2 µM -72% | [15]; at 3.7 µM -45% | [15]; at 11.0 µM -2% | [15]; at 33.0 µM -23% | [15]; at 100.0 µM 64% | [16]; at 1.2 µM -4% | [16]; at 3.7 µM -8% | [16]; [17] 44% | [16]; at 11.0 µM -1% | [16]; at 33.0 µM 13% | [16]; at 50.0 µM 47.5% | [16]; at 100.0 µM 67% | [1]; at 1.2 µM -65% | [1]; at 3.7 µM -78% | [1]; [17] 56% | [1]; at 11.0 µM -64% | [1]; at 33.0 µM -28% | [1]; at 50.0 µM 63.5% | [1]; at 100.0 µM 58% | [2]; at 1.2 µM -31% | [2]; at 3.7 µM -25% | [2]; at 11.0 µM -24% | [2]; at 33.0 µM 2% | [2]; at 100.0 µM 45% | [3]; [17] 0% | [4]; at 1.2 µM -21% | [4]; at 3.7 µM -19% | [4]; at 11.0 µM -16% | [4]; at 33.0 µM -1% | [4]; at 100.0 µM 19% | [5]; [17] 10% | [5]; at 50.0 µM 31.1% | [6]; at 1.2 µM -18% | [6]; at 3.7 µM -10% | [6]; [17] 20% | [6]; at 11.0 µM -23% | [6]; at 33.0 µM 22% | [7]; at 1.2 µM -37% | [7]; at 3.7 µM -35% | [7]; at 11.0 µM -39% | [7]; at 33.0 µM -22% | [7]; at 100.0 µM 39% | [8]; at 1.2 µM -44% | [8]; at 3.7 µM -43% | [8]; at 11.0 µM -31% | [8]; at 33.0 µM -5% | [9]; at 1.2 µM -36% | [9]; at 3.7 µM -22% | [9]; at 11.0 µM -17% | [9]; at 33.0 µM 24% | [10]; [17] 34% | [10]; at 50.0 µM 49.1% | [11]; at 1.2 µM -57% | [11]; at 3.7 µM -38% | [11]; at 11.0 µM -39% | [11]; at 33.0 µM -3% | [11]; at 100.0 µM 64%
active: [14]; at 100.0 µM 88% | [16]; [18] 99% | [1]; [18] 100% | [3]; [18] 94% | [3]; at 50.0 µM 72.3% | [5]; [18] 81% | [6]; [18] 94% | [6]; at 50.0 µM 82.8% | [6]; at 100.0 µM 71% | [8]; at 100.0 µM 79% | [9]; at 100.0 µM 71% | [10]; [18] 99%
